Measurements: PubChem BioAssay AID1479 (National Center for Advancing Translational Sciences (NCATS), 2009)
Screen size: about 280,000 compounds; about 820 (0.29%) were called active. About 1% were inconclusive and are not listed. The sample holds actives, similar compounds and a random draw of the others, so the mix is not that of the screen. Calls come from the whole dose curve; as a rule, active = well fitted curve in either direction with a large enough effect; inconclusive = small, poorly fitted or top-dose-only effect; inactive = flat fitted curve, though single readings scatter.

Assay: Total Fluorescence Counterscreen for Inhibitors of the Interaction of Thyroid Hormone Receptor and Steroid Receptor Coregulator 2
Conditions: TRb/SRC2 Texas Red total fluorescence interference; series mostly up to 106 µM; fluorescence change, negative = quenching: at the top concentration
Method in brief: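 Human TRb ligand-binding domain at 0.6 uM with 20 nM Texas Red SRC2 peptide in Tris buffer containing 1 uM T3 and 5% DMSO, incubated with compound 5 h at ambient temperature. Total fluorescence (555/632 nm) calculated as parallel + 2 × perpendicular.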
% is set by controls: 0 for no effect and ±100 for the full control effect; potency is the fitted concentration of half-maximal effect; tags give direction and shape of the fitted curve or compound fluorescence and quenching.

| Structure (SMILES) | fluorescence change, negative = quenching | Potency |
| --- | --- | --- |
| CCOC(=O)c1ccc(NC(=O)CC2C(=O)N(c3cccc(OC)c3)C(=O)N2C2CCCCC2)cc1 (configuration not stated) | -1.55% (inactive) |  |
| O=C(NCc1cccnc1)C(=O)NCC(c1cccnc1)N1CCN(c2ccccc2)CC1 (configuration not stated) | 6.49% (inactive) |  |
| CCOC(=O)c1c(NC(=O)Cc2coc3ccc(CC)cc23)sc2c1CCC2 | 7.09% (inactive) |  |
| COc1c(O)c2c(=O)cc(OC)c3c4c(OC)cc(=O)c5c(O)c(OC)c6c(c(c1C[C@@](C)(O)[C@H]6C(C)=O)c23)c54 |  | 44.7 µM [fluorescent] (active) |
| COc1cc(OC)cc(-c2nc3nc(C)c(CCC(=O)Nc4ccccc4)c(C)n3n2)c1 | -5.62% (inactive) |  |
| O=C(NCC(c1ccc2c(c1)OCO2)N1CCN(c2ccccc2)CC1)C(=O)Nc1ccccc1F (configuration not stated) | -23.7% (inactive) |  |
| CCC(=O)N1N=C(c2ccc(OC)cc2)CC1c1cn(-c2ccccc2)nc1-c1cccs1 (configuration not stated) | 0.912% (inactive) |  |
| Cc1ccccc1OCCSc1nc2ccc(NC(=O)c3ccco3)cc2s1 | 7.51% (inactive) |  |
| O=C(Nc1ccc(N2CCOCC2)cc1)c1ccc2c(c1)OCO2 | -3.49% (inactive) |  |
| CCCCCCCCCCCCCCCC | -2.34% [at 201 µM] (inactive) |  |
| Cc1c2cnn(-c3ccccc3)c(=O)c2c(C)n1C(C)C(=O)Nc1ccc(Br)cc1F (configuration not stated) | -3% (inactive) |  |
| O=C(Nc1ccc2c(c1)OCCO2)c1ccc(Cl)c(S(=O)(=O)N2CCCCC2)c1 | 0.377% (inactive) |  |
| CCOc1ccc2nc(C(=O)N3CCCC(C)C3)sc2c1 (configuration not stated) | 1.97% (inactive) |  |
| CC(Nc1ccc(-c2nc(-c3ccco3)no2)cc1[N+](=O)[O-])c1ccccc1 (configuration not stated) | -1.44% (inactive) |  |
| O=C(COc1ccc(Cl)cc1)Nc1ccccc1OCc1cc(=O)n2ccccc2n1 | -2.29% (inactive) |  |
| CC(NC(=O)c1cc2c(=O)n3ccccc3nc2n(C(C)C)c1=N)c1ccccc1 (configuration not stated) | -1.91% (inactive) |  |
| CC(C)Sc1oc(-c2cccs2)nc1S(=O)(=O)c1ccc(Cl)cc1 | -1.53% (inactive) |  |
| O=C(/C=C/Nc1ccccc1OC(F)(F)F)C(F)(F)F | -0.288% (inactive) |  |
| CCc1cccc(NC(=O)Cn2nc(CC)n3c(cc4cc(C)ccc43)c2=O)c1 | -3.05% (inactive) |  |
| CCOc1cc(NC(=S)NCc2ccco2)c(OCC)cc1NC(=O)c1ccco1 | -0.963% (inactive) |  |
| CCOCCCNC(=O)c1c(NC(=O)Cc2coc3c(C)c(C)ccc23)sc2c1CCC2 | -22.2% (inactive) |  |
| CCn1cc(C(=O)N2CCN(c3cc(Cl)ccc3C)CC2)c(=O)c2cc(S(=O)(=O)N3CCCC3)ccc21 | -1.15% (inactive) |  |
| COc1ccc(-c2nnc(SCC(=O)Nc3ccc(C(C)C)cc3)nc2-c2ccc(OC)c(OC)c2)cc1OC | 0.883% (inactive) |  |
| COc1cc(OC)c(-n2c(C)cc(C=O)c2C)cc1Cl | 0.922% (inactive) |  |
| CC(C)CC(=O)NCC(c1ccc2c(c1)OCO2)N1CCN(c2ccc(F)cc2)CC1 (configuration not stated) | -0.0801% (inactive) |  |

| Structure (SMILES) | fluorescence change, negative = quenching | Potency |
| --- | --- | --- |
| COc1cccc(CNC(=O)Cc2csc3nc(-c4ccccc4)cn23)c1 | -5.57% (inactive) |  |
| O=C(NCCCN1CCN(c2cccc(Cl)c2)CC1)c1nnc(Cc2ccc(F)cc2Cl)o1 | -0.155% (inactive) |  |
| Cc1ccccc1C(=O)N(Cc1ccc(N(C)C)cc1)CC1CCCO1 (configuration not stated) | 0.685% (inactive) |  |
| COCCOC(=O)c1sc(=S)n(CCOC)c1N |  | 50.1 µM [fluorescent] (active) |
| CCc1ccccc1NC(=O)Cn1c(=O)n(-c2cccc(C)c2)c(=O)c2c1c1cc(OC)ccc1n2C | -1.44% (inactive) |  |
| Cc1ccccc1C(=O)Nc1nnc(S(=O)(=O)N(C)c2ccc(Cl)cc2)s1 |  | 31.6 µM [quencher] (active) |
| COc1ccc(CCNC(=O)CCCCn2c(=O)c3ccccc3n(Cc3ccccc3C)c2=O)cc1OC | 10.7% (inactive) |  |
| CCOc1ccc2nc(N3CCC(C(=O)Nc4cc(C)ccc4C)CC3)sc2c1 | 4.05% (inactive) |  |
| CCOc1cccc(NC(=O)c2ccc(F)c(S(=O)(=O)N(CC)c3cccc(C)c3)c2)c1 | -2.68% (inactive) |  |
| COc1ccc(CCNC(=O)c2cc3cccc4c3n2CC(C)S4)c(OC)c1OC (configuration not stated) | -1.75% (inactive) |  |
| CCN(C(=O)Cn1cc(S(=O)(=O)N2CCN(c3ccccc3F)CC2)c2ccccc2c1=O)c1ccc(C)c(C)c1 | -2.35% (inactive) |  |
| COc1ccccc1NC(=O)c1cc(C2CC2)nc2c1c(C)nn2-c1ccc(C)cc1 | -0.295% (inactive) |  |
| O=[N+]([O-])c1cccc(S(=O)(=O)N2CCCCCC2)c1 | -2.2% (inactive) |  |
| CCc1cnc2c(c1SCC(=O)N1CCC(C)CC1)c(=O)n(C)c(=O)n2C | 0.547% (inactive) |  |
| CC(C)(C)c1ccc(NC(=O)NCc2ccco2)cc1 | -4.34% (inactive) |  |
| Cc1c(Cl)cccc1NC(=O)C1CCCN(c2ncnc3onc(C)c23)C1 (configuration not stated) | 1.28% (inactive) |  |
| Cc1ccc(C)c(Oc2c(C(F)(F)F)oc3c(CN4CCN(C)CC4)c(O)ccc3c2=O)c1 | 0.669% (inactive) |  |
| COc1ccc(-c2cn(-c3ccc(OC)cc3)c(=S)[nH]2)cc1 | -1.99% (inactive) |  |
| Cn1c(=O)n(C)c2cc(C(=O)Nc3ccc4c(c3)OCO4)ccc21 | -0.997% (inactive) |  |
| N#C/C(=C/c1ccc(N2CCCCC2)o1)C(=O)NCCc1c[nH]c2ccccc12 | -0.527% (inactive) |  |
| N#C/C(=C\c1ccc(N2CCOCC2)o1)C(=O)N1CCOCC1 | 0.512% (inactive) |  |
| COCCCNC(=O)c1c(NC(=O)c2cc(=O)c3cc(C)c(C)cc3o2)sc2c1CCCC2 | 8.54% (inactive) |  |
| COc1ccccc1CNC(=O)Cn1nc(C)c2nn(-c3ccc(Cl)cc3)c(C)c2c1=O | -3.71% (inactive) |  |
| O=C(NCC(c1ccc(Cl)cc1)N1CCOCC1)c1ccccc1F (configuration not stated) | 10.2% (inactive) |  |
| COc1ccc(-c2c(C)nn3c(N4CCC(C(=O)NCCC(C)C)CC4)cc(C)nc23)cc1OC | 1.53% (inactive) |  |

| Structure (SMILES) | fluorescence change, negative = quenching | Potency |
| --- | --- | --- |
| OCCC(F)(F)C(F)(F)C(F)(F)C(F)(F)C(F)(F)C(F)(F)C(F)(F)C(F)(F)F | -3.95% [at 201 µM] (inactive) |  |
| O=C(CC1N=C2c3ccccc3N=C(SCc3cccc(Cl)c3)N2C1=O)NCc1ccc2c(c1)OCO2 (configuration not stated) | -0.205% (inactive) |  |
| Cc1csc2nc(COC(=O)c3ccc(NC(=O)COc4ccccc4F)cc3)cc(=O)n12 | -0.21% (inactive) |  |
| Cc1ccc(C)c(N2CCN(S(=O)(=O)c3ccc4c(c3)C(C(C)C)C(=O)N4)CC2)c1 (configuration not stated) | -3.11% (inactive) |  |
| CCOC(=O)c1ccc2c(c1)N(Cc1cccc(OC)c1)C(=O)c1ccccc1S2(=O)=O | -1.32% (inactive) |  |
| CN(C)S(=O)(=O)c1cccc(NC(=S)N/N=C/C(=O)c2ccccc2)c1 |  | 4.47 µM [quencher] (active) |
| Cn1nnnc1SCCCNCc1ccc(Cl)cc1 | 8.98% (inactive) |  |
| Cc1[nH]c2ccccc2c1C(c1ccccc1)c1cccs1 (configuration not stated) | -25.5% (inactive) |  |
| Cc1ccc(S(=O)(=O)N(Cc2nc(-c3ccc(Cl)cc3)no2)C2CCCCC2)cc1 | -9.51% (inactive) |  |
| COc1ccc(S(=O)(=O)NCc2cccn2Cc2cccc(C)c2)cc1Cl | -1.88% (inactive) |  |
| CC1(C)C(=O)N(Cl)C(=O)N1Cl | 2.55% [at 201 µM] (inactive) |  |
| CCn1c(=O)c(=O)n(CC)c2cc(N3CCCCC3)c(NC(=O)c3ccc(Cl)cc3)cc21 | -11.1% (inactive) |  |
| Cc1ccc(N)c(S(=O)(=O)O)c1 | -6.26% [at 201 µM] (inactive) |  |
| Fc1ccc(-c2nn(-c3ccccc3Cl)c3c2cnc2ccccc23)cc1 | 1.1% (inactive) |  |
| Cc1ccc(C(=O)Nc2cc3c(cc2N2CCCC2)n(C)c(=O)c(=O)n3C)cc1 | 5.45% (inactive) |  |
| COc1cc2ccccc2cc1C(=O)Nc1cccc(-c2nc3ccccc3o2)c1 | 0.567% (inactive) |  |
| COc1ccccc1NC(=O)CSc1oc(-c2ccco2)nc1S(=O)(=O)c1ccc(Br)cc1 | 0.994% (inactive) |  |
| CCN(CC)S(=O)(=O)c1ccc2c(c1)nc(CN(C)C(=O)Nc1ccc(Cl)cc1)n2C | 0.355% (inactive) |  |
| CCOC(=O)c1c(N)sc(C(C)=O)c1C | 1.41% (inactive) |  |
| O=S(=O)(c1ccc(C2CCCCC2)cc1)N1CCN(c2ccc(Cl)c(Cl)c2)CC1 | 1.08% (inactive) |  |
| COc1ccccc1CNC(=O)c1ccccc1NC(=O)c1nsc2ccccc12 | -0.019% (inactive) |  |
| COC(=O)c1cc(NC(=O)c2sc3ccccc3c2Cl)cc(C(=O)OC)c1 | 3.06% (inactive) |  |
| CCS(=O)(=O)N1CCc2cc(C(=O)NCc3ccc(C)cc3)ccc21 | -1.18% (inactive) |  |
| Clc1nc(Cl)c(Cl)c(Cl)c1Cl | -4.5% [at 201 µM] (inactive) |  |
| CC(C)(C)c1ccc(C(=O)NCC(c2ccc(Cl)cc2)N2CCOCC2)cc1 (configuration not stated) |  | 10 µM [quencher] (active) |

| Structure (SMILES) | fluorescence change, negative = quenching | Potency |
| --- | --- | --- |
| CCCSc1nc2sc3c(c2c(=O)n1-c1cccc(Br)c1)CC(C)(C)OC3 | -1.43% (inactive) |  |
| CCOc1ccccc1NC(=O)Cn1c(=O)n(-c2cccc(C)c2)c(=O)c2c1c1cc(OC)ccc1n2C | 0.837% (inactive) |  |
| CCOC(=O)c1ccc(NC(=O)CCS(=O)(=O)c2ccc3c(c2)oc(=O)n3C)cc1 | -4.02% (inactive) |  |
| Cc1ccc(-n2nc(C)c3c(C)cc(=O)n(CC(=O)Nc4ccc(C(C)C)cc4)c32)cc1 | 3.88% (inactive) |  |
| Cc1ccc(Cl)cc1N(C)C(=O)Cn1nc(Cc2cccnc2)c2ccccc2c1=O | -1.68% (inactive) |  |
| COc1cc(NC(=O)c2cc(C3CC3)nc3c2c(C)nn3-c2ccccc2)cc(OC)c1 | -0.897% (inactive) |  |
| COc1cccc(NC(=O)C2CCN(c3cc(C)nc4c(-c5ccc(Cl)cc5)c(C)nn34)CC2)c1 |  | 89.1 µM [quencher] (active) |
| Cc1ccc(-c2cn3c(n2)sc2cc(C(=O)NCc4cccs4)ccc23)c(C)c1 | 4.67% (inactive) |  |
| CCCn1c2ccccc2c2cnn(CC(=O)N(C)c3ccccc3CC)c(=O)c21 | -7.64% (inactive) |  |
| COc1ccc(CNC(=O)Cc2coc3ccc(C(C)C)cc23)cc1 | -20.8% (inactive) |  |
| CCCC(=O)Nc1ccc(NC(=O)c2sc3ccccc3c2Cl)cc1 |  | 1.26 µM [quencher] (active) |
| COc1ccc2c(c1)C(SCC(=O)NCc1ccccc1)CC(C)(C)O2 (configuration not stated) | -2.94% (inactive) |  |
| CCc1c(C(=O)O)c(=O)cnn1-c1ccc(Cl)cc1 | -12.7% [at 201 µM] (inactive) |  |
| CC(=O)c1cccc(Nc2ccc3cc(S(=O)(=O)N4CCC(C)CC4)ccc3n2)c1 | -2.64% (inactive) |  |
| COc1ccc(CNc2nc(-c3ccccc3)nn2C(=O)c2ccccc2OC)cc1 | 1.36% (inactive) |  |
| CCC(C(=O)NCc1ccc(OC)cc1)n1nc(C)n2c(cc3occc32)c1=O (configuration not stated) | -2.44% (inactive) |  |
| CN1c2ccc(Cl)cc2-c2nc(SCC(=O)Nc3cc(F)ccc3F)ncc2S1(=O)=O | 0.99% (inactive) |  |
| CCOC(=O)c1ccc(NC(=O)CCn2c(=O)oc3ccccc32)cc1 |  | 501 µM [quencher] (active) |
| Oc1ccc(O)c2c(O)cccc12 |  | 28.2 µM [quencher] (active) |
| CCCC/C=C/CCCCO | -3.09% [at 201 µM] (inactive) |  |
| CCN(c1ccc(Cl)cc1)S(=O)(=O)c1nnc(NC(=O)c2ccco2)s1 | -8.1% (inactive) |  |
| Fc1ccc(CN2CCc3nc(Nc4ccccc4)ncc3C2)cc1F | -1.99% (inactive) |  |
